High-throughput results from PubChem.
MsrA act: activates bovine MsrA enzyme. purified bovine MsrA, absorbance read-out. activation, % at 10.6 µM. actives 0.3% (n = 360,000). AID 602163; in the data active = activation above about 7.5%;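 note: 0% = vehicle and 100% = reference activator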
KLK7 zymogen act: activators of human kallikrein-7 zymogen. P49862. purified proKLK7, EDANS-DABCYL substrate fluorescence; 100% is mature enzyme control, 0% vehicle. activation, % at 7 µM. actives 0.9% (n = 370,000). AID 652039;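 active = activation above the mean of all tested compounds plus 3 SD, computed per campaign excluding outliers beyond control limits, cut at about 13% in these data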
Target sequence (P49862 whole entry, looked up): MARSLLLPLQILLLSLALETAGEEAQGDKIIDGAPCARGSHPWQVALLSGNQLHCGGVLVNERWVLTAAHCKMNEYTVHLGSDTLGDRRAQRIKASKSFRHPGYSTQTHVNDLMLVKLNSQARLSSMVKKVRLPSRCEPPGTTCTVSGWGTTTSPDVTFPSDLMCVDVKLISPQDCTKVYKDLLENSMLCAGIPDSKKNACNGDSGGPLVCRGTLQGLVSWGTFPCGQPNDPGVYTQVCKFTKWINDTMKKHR
MsrA inhibitor: inhibits bovine methionine sulfoxide reductase A. purified bovine MsrA, absorbance read-out. inhibition, % at 15.5 µM. actives 0.75% (n = 360,000); in the data active = inhibition above about 4.5%;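 note: 0% = vehicle wells with enzyme and 100% = reference inhibitor wells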
SMARCA2 act: increases SMARCA2 function in MMTV reporter cells | MG213 cells, MMTV-luciferase reporter, dexamethasone, overnight | activation, % at 9.1 µM | actives 1% (n = 370,000); in the data active = activation above about 7.8%;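 note: 0% = vehicle wells and 100% = reference activator wells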
MsrA activ conf: bovine methionine sulfoxide reductase A activation confirmed; shares compounds with MsrA act; purified bovine MsrA, absorbance read-out; activation, % at 10.6 µM; actives 12% (n = 1,000); AID 602270; in the data active = activation above about 4%;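 note: enzyme coupled to thioredoxin and thioredoxin reductase with NADPH; 0% = vehicle wells and 100% = reference activator wells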
Numbers without * were called inactive; . = no result shown. This is a sample that favours compounds with a hit; in the whole collection about 2.8% have one here.

SMILES	MsrA act	KLK7 zymogen act	MsrA inhibitor	SMARCA2 act	MsrA activ conf
CCNC(=O)CC1C(=O)N(C)C(=S)N1NC(=O)c1ccc(Cl)cc1 (configuration not stated)	-3.9	0.6	-0.3	2.8	.
NC(=O)COC(=O)C12CC3CC(CC(O)(C3)C1)C2	-2.1	-0.1	0.0	-1.5	.
COc1cc2c(cc1OC)C(c1cc([N+](=O)[O-])ccc1O)NCC2 (configuration not stated)	9.0*	-0.1	0.1	-2.5	-7.3
COc1ccc(CCNS(=O)(=O)c2ccc(C3CNC(=O)C3)cc2)cc1OC (configuration not stated)	9.5*	-0.1	0.0	-0.3	-1.7
Oc1csc(Cc2nc(-c3ccc(-c4ccccc4)cc3)cs2)n1	-1.3	-1.2	0.3	2.8	.
CCOc1ccc(C(=O)NCc2cccs2)cc1	-5.6	-0.1	-0.9	7.9*	.
Cc1ccc(Nc2n[nH]c(=S)s2)c(C)c1	10.3*	-0.5	0.6	-1.3	0.8
COc1cc2c(cc1OC)-c1cc(N3CCc4ccccc43)nc(=O)n1CC2	-5.4	4.3	1.2	7.4	.
COc1cccc(C2=Cc3ccc(F)cc3C(CC(C)=O)N2c2ccc(C#CC3(O)CCCCC3)cc2)c1 (configuration not stated)	8.1*	0.4	0.6	-12.4	-2.0
CCOC(=O)c1[nH]c2ccc(F)cc2c1NC(=O)CN1CCN(C/C=C/c2ccccc2)CC1	10.1*	-0.3	0.1	-1.7	-0.9
CCN1CCN(Cc2ccc(NC(=O)c3ccc(C)c(NC(=O)C4=NN(c5ccccc5)C(=O)C4)c3)cc2C(F)(F)F)CC1	-4.3	-0.2	0.9	-4.1	.
O=[N+]([O-])c1ccc(Sc2nc3ccccc3o2)c([N+](=O)[O-])c1	7.7*	0.3	1.6	-11.0	1.6
O=S(=O)(c1cccc2ccccc12)N1CCC2CC1c1cc(-c3ccc4c(c3)OCO4)ccc12 (configuration not stated)	-3.7	0.4	-0.4	0.8	.
Nc1ccccc1SSc1ccccc1N	11.2*	0.2	0.4	3.9	3.9
Cc1ccc(C(=O)ON=C2CCN(S(=O)(=O)c3ccccc3)CC2)cc1	7.7*	-0.2	0.6	-0.4	0.9
Cc1ccc(S(=O)(=O)N2CCCN(c3nc4cc(C)ccc4cc3C#N)CC2)cc1	-8.2	10.8	0.5	0.5	.
O=C(CNC(=O)c1cc(-c2ccccc2)nn1-c1ccccc1)Nc1ccccc1Br	-1.0	0.1	0.7	-3.3	.
CC1CS(=O)(=O)CCN1N=Cc1ccc([N+](=O)[O-])o1 (configuration not stated)	10.3*	-0.2	0.3	2.0	-1.7
Cc1oc2cc3oc(=O)c(CCC(=O)NCCCN4CCOCC4)c(C)c3cc2c1C	-0.6	2.4	2.1	1.3	.
CCOc1ccc(N2CC(C(=O)NCCCN3CCOCC3)CC2=O)cc1 (configuration not stated)	9.1*	-0.2	0.2	-0.3	-2.1
CCOC(=O)c1cnc2c(OC)cccc2c1N1CCN(c2ccccc2OC)CC1	8.5*	0.9	-0.4	-1.6	-0.7
COc1cc(OC)c(C(=O)NC23CC4CC(CC(C4)C2)C3)cc1OC	9.2*	0.2	-0.1	0.3	-3.7
Cc1nnc(Sc2c(N)n(C)c(=O)[nH]c2=O)s1	11.5*	0.0	-1.4	0.1	-1.5
CN(C)c1ccc(C=c2c3ccccc3n3c2cc(-c2ccccc2)[n+]3C)cc1	9.8*	0.7	2.1	-10.9	1.4
CCc1nc2c(OCC(=O)C(C)(C)C)cccn2c1N(C)C(=O)c1ccco1	-1.1	0.7	-0.1	-3.8	.
SMILES	MsrA act	KLK7 zymogen act	MsrA inhibitor	SMARCA2 act	MsrA activ conf
COc1ccc(N2CCN(C3CCN(S(=O)(=O)c4ccc(F)cc4)CC3)CC2)cc1	9.5*	-0.3	-0.3	-1.2	-3.6
CCOc1ccc2[nH]c(=O)c(CN(Cc3nnnn3Cc3ccco3)C3CCCCC3)cc2c1	5.8	3.0	-0.4	3.7	.
CN(CCCC1CCCC1)C(=O)c1cc(COc2ccc(F)cc2F)on1	9.1*	-0.4	-0.1	0.1	0.8
COc1ccc(N2CCN(C(CNC(=O)C(C)(C)C)c3cccnc3)CC2)cc1 (configuration not stated)	-0.1	-0.5	-0.7	7.8*	.
CCCSc1nc2cc(S(=O)(=O)N3CCOCC3)ccc2n1CC	-6.9	-0.5	-1.3	-0.8	.
O=C(NCCCc1ccccc1)OC1CC2CC1[C@H]1CCCCN1[C@H]2Cc1ccccc1 (some centres not stated)	.	0.1	.	-0.4	.
